In the library only some 11% were active in any assay of this set; here they are far more common.
VACV Venus inh: vaccinia inhibition (Venus reporter); Vaccinia virus Venus reporter expression, fluorescence; Potency, µM (doses to about 36.5 µM), for inactives: at the highest dose activity change, negative = inhibition, most hits filed as inhibitors; actives 0.46% (n = 330,000); calls by dose curve; tested in A549 cells; also: % is scaled to controls: 0 for no effect and ±100 for the full control effect; nearly all actives have a fitted effect of over 30% in size
HCV inh: HCV inhibition. actives 3.4% (n = 340,000). Potency, µM (titrated, usually from 41.8 µM), for inactives: at the top dose activity change, negative = inhibition, most hits filed as inhibitors. Huh7.5.1 HCVcc-Cre infection, luciferase reporter, 44 h. AID 651820; also: % is scaled to controls: 0 for no effect and ±100 for the full control effect
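Cells seeded at 1,000/well and cultured 4 h, then compounds added followed by HCVcc-Cre virus (~0.5 moi). After 44 h further culture, luciferase substrate was added, plates held 15 min at room temperature, and luminescence read for 15 sec.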
NS1 function inh: blocks influenza NS1 protein function. Potency, µM (top dose mostly 46.1 µM), for the others: at the top dose activity, positive = more growth. actives 0.4% (n = 270,000); calls by dose curve; also: actives are rising curves; nearly all actives have a fitted effect of over 50% in size
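Recovery from NS1-induced slow growth read by OD600 in budding yeast switched to galactose assay medium (pH 6.0, -URA) at 1:100 dilution. Compound 23 nl per well; the matching strain lacking NS1 serves as control.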
Vaccinia mCherry: inhibitors of vaccinia virus infection (mCherry reporter signal); AID 720579; Vaccinia virus mCherry reporter infection, fluorescence; actives 0.63% (n = 310,000); Potency, µM (highest dose often 36.5 µM), without a hit: at the top dose activity change, negative = inhibition, most hits filed as inhibitors; calls by dose curve; tested in A549 cells; also: % is scaled to controls: 0 for no effect and ±100 for the full control effect; nearly all actives have a fitted effect of over 35% in size
Pf growth 48h: P. falciparum growth inhibition at 48 hours (one generation); Potency, µM (highest dose often 28.7 µM), for the others: at the top dose activity change, negative = inhibition, usual class: inhibitors; actives 5.9% (n = 310,000); P. falciparum luciferase growth in erythrocytes, 48 h; also: % is scaled to controls: 0 for no effect and ±100 for the full control effect
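Compounds are pin-transferred into medium, infected erythrocytes (2% hematocrit, 0.1% parasitemia final) are added, and plates sit one parasite generation at 37 C in 5% CO2. Detection reagent is then added and luminescence measured.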
Pf growth 96h: inhibits malaria parasite growth, 96 h; Potency, µM (top dose mostly 28.7 µM), for inactives: at the highest dose activity change, negative = inhibition, hits mostly inhibitors; P. falciparum luciferase reporter growth, 96 h; actives 6.9% (n = 320,000); also: % is scaled to controls: 0 for no effect and ±100 for the full control effect
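Erythrocytes infected with luciferase-expressing P. falciparum were dispensed at 2% hematocrit and 0.05% parasitemia (final), then incubated with compounds 96 hours at 37 C in 5% CO2. Luminescence after detection reagent addition reported growth.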
Active calls of the source: *; i = inactive; ? = inconclusive; . = no result given; ! = repeats disagree; [ ] = remark or other dose. Unless noted, calls follow the shape of the dose curve; as a rule, active = well fitted inhibition curve with a large enough effect; inconclusive = small, poorly fitted or top-dose-only effect, or another doubt; inactive = no such curve, though single readings can be large or run the other way. Potency is read from the fitted curve at half-maximal effect.

SMILES	VACV Venus inh	HCV inh	NS1 function inh	Vaccinia mCherry	Pf growth 48h	Pf growth 96h
O=C(NC1(C(F)(F)F)NC(=O)N(Cc2cccnc2)C1=O)c1ccccc1 (stereo not drawn)	.	13%	4%	.	7%	13%
Cc1cc([N+](=O)[O-])nn1Cn1nc([N+](=O)[O-])cc1C	.	-13%	2%	.	1%	5%
N#C/C(=C(/O)c1ccc([N+](=O)[O-])o1)c1nc2ccccc2[nH]1	.	2%	-4%	.	-12%	25%
CN(C(=O)COC(=O)c1nc(Cl)c(Cl)c(Cl)c1Cl)C1CCS(=O)(=O)C1 (stereo not drawn)	-22%	10µM*	-4%	-18%	31%[1.15 µM]	51%[1.15 µM]
CN(Cc1ccc(OCC(O)CN(C)Cc2ccccc2)cc1)Cc1nccn1C (stereo not drawn)	.	-9%	0%	.	-15%	?
FC(F)(F)c1ccc(Nc2nnnc3ccccc23)cc1	-16%	-12%	.	-9%	1.3µM*	1.5µM*
COc1cc2cc(CN(CCc3ccccc3C)C(=S)NCCCN(C)C)c(=O)[nH]c2cc1OC	-19%	?	7%	-10%	13µM*	?
COCCOC(=O)C1=C(C)NC(SCC(=O)NC(C)(C)C)=C(C#N)C1c1ccco1 (stereo not drawn)	-16%	-10%	1%	18%	?	.
Cc1ccccc1-c1nc(CN2CCC(C(=O)NCCCN3CCCC(C)C3)CC2)c(C)o1 (stereo not drawn)	-21%	5µM*	-1%	i	?	9%
COC(=O)c1ccc(C(=O)OC)c(NC(=O)COC(=O)C2CCC(C(C)(C)C)CC2)c1 (stereo not drawn)	.	-16%	9%	.	.	-97%
CC(=O)NCCNc1nc2c(-c3cccc(C)c3)nnn2c2ccccc12	.	14µM*	2%	.	-13%	?
CCOc1ccc2[nH]cc(C(=O)NCCc3ccccc3)c(=O)c2c1	.	?	12%	.	-6%	?
Cc1cc(C)c[n+](C(C)C(=O)c2ccc(-c3ccccc3)cc2)c1 (stereo not drawn)	-26%	-10%	1%	?	1.3µM*	28%
Cc1ccc2cc(CCNC(=O)c3cccs3)c(=O)[nH]c2c1C	-26%	1%[8.37 µM]	-6%	i	171%	84%
CCOC(=O)C1(c2ccccc2)CCN(CCC(=O)Nc2ccc(F)cc2)CC1	.	?	.	.	13µM*	9.3µM*
O=C(Nc1ccccc1F)N1CCC(NC(=O)C23CC4CC(CC(C4)C2)C3)CC1	10%	2%	-5%	5%	?	?
CCc1cc(N2CCOCC2)cc2c1[nH]c1ccccc12	.	7.1µM*	-9%	.	-7%	?
CNC(=O)c1sc(N2N=C3/C(=C\c4ccccc4)CCCC3C2c2ccccc2)nc1C (stereo not drawn)	-11%	?	.	-1%	.	.
C/C(=N\NC(=O)CNC(=O)c1ccc(Br)cc1)c1ccco1	.	-18%	-10%	.	12%	0%
Cc1ccc(C[n+]2cc(-c3ccc(Cl)cc3)n3c2CCC3)cc1	-15%	-25%	-1%	i	1µM*	0.41µM*
COc1ccccc1NC(=O)Nc1nc(CC(=O)Nc2cccc(F)c2)cs1	?	11%	.	?	4.1µM*	2.1µM*
O=C(NCCCCc1ccccc1)c1ccccc1Cl	1%	1%	.	0%	49%	67%
O=C(C1CC(=O)N(c2ccc(Cl)cc2)C1)N1CCCCCC1 (stereo not drawn)	-14%	23%	0%	15%	4%	47%
COc1ccc(-c2nnc3sc(CCN4C(=O)c5ccccc5C4=O)nn23)cc1	-1%	18%	-31%	-3%	5.2µM*	?
CC(C)/C=C/CN1CCN(CCCc2ccccc2)C(CCO)C1 (stereo not drawn)	-10%	-1%	-3%	i	0%	?
SMILES	VACV Venus inh	HCV inh	NS1 function inh	Vaccinia mCherry	Pf growth 48h	Pf growth 96h
O=C(CN1CCCc2ccccc21)Nc1cc(S(=O)(=O)N2CCCC2)ccc1Cl	.	?	.	.	13µM*	8.3µM*
COC(=O)[C@@H](NC(=O)c1cc(COc2cncc(Cl)c2)on1)c1ccccc1	-13%	.	-8%	i	10%	-9%
CCOc1cc(-c2sc(Nc3cc(C)ccc3OC)n[n+]2-c2ccccc2)ccc1OC	-11%	?	.	?	?	?
COc1ccc(N2CCN(C(=O)CCCn3nnnc3CN3CCOCC3)C(C)C2)cc1 (stereo not drawn)	-12%	10%	-1%	-11%	-9%	12µM*
Cc1[nH]c2ccccc2c1C(=O)C(=O)NCCC1=CCCCC1	-17%	0%	1%	-22%	2.9µM*	?
Cc1ccc(N2C(=O)NC(=O)/C(=C/C=C/c3ccco3)C2=O)cc1	-25%	?	4%	-16%	7%	0%
CN(CC1CCCO1)S(=O)(=O)c1ccc(C(=O)Nc2nc(-c3ccccn3)cs2)cc1 (stereo not drawn)	?	4.5µM*	-33%	?	12µM*	3.3µM*
NS(=O)(=O)c1ccc(CCNC(=O)CCc2nc3ccccc3s2)cc1	-9%	-7%	1%	i	4%	4%
CC(C)N1CCc2c(sc(NC(=O)c3ccc(S(=O)(=O)N(C)C4CCCCC4)cc3)c2C(N)=O)C1	-20%	.	.	-24%	.	.
COCCn1c(C)cc(C(=O)CSc2nc3ccccc3c(=O)[nH]2)c1C	.	8.9µM*	6%	.	10%	0.29µM*
CCOc1ccc(CSC2=NCCN2)cc1[N+](=O)[O-]	?	-24%	0%	-13%	?	?
Cc1ccc(S(=O)(=O)Nc2c(C)nn(C)c2C)cc1C	-2%	0.56µM*	.	i	-13%	-2%
Cc1ccc(N(CC(=O)N2CCOCC2)S(=O)(=O)c2ccccc2)cc1	.	5%	0%	.	33%	.
O=C(CNc1ccccc1)N/N=C/c1cn(-c2ccccc2)nc1-c1ccccc1	-7%	21%	22%	i	12µM*	?
FC(F)(F)c1ccccc1-n1ccnc1	?	?	-12%	?	?	-13%
Cc1[nH]c(=O)[nH]c(=O)c1S(=O)(=O)N1CCCC(C(=O)NCCc2ccc(Cl)cc2)C1 (stereo not drawn)	-9%	3%	-2%	.	8%	-10%
Cc1cc(C(=O)COC(=O)Cn2cnc3c2c(=O)n(C)c(=O)n3C)c(C)n1C	.	7%	4%	.	2%	34%
CC(=O)N1CCc2cc(S(=O)(=O)NCCC(=O)NC3CCCc4ccccc43)ccc21 (stereo not drawn)	-14%	10%	8%	-22%	12µM*	37%
O=C1CC(c2ccccc2)n2nc(N3C(=O)CCC3=O)nc2N1 (stereo not drawn)	1%	6%	-4%	-10%	14%	?
Cc1ccc(C(=O)c2c(NC(=O)CSc3nnc(N)s3)sc3c2CCCC3)cc1	-29%	?	52%	-24%	12µM*	5.2µM*
COC(=O)Nc1c(-c2ccccc2)nc2ccc(C)cn12	-4%	-1%	0%	-2%	6%	4.7µM*
CCCCn1c(N)c(N(CC)C(=O)c2ccccc2C)c(=O)[nH]c1=O	-5%	6%	18%	i	2%	8%

Assay outcomes: PubChem BioAssay, National Center for Advancing Translational Sciences (NCATS)
